Test results reported in PubChem BioAssay (EPA / NIEHS).
Records with an inconclusive call do not appear. A structure can be active in one record and inactive in another. The source made the active and inactive calls. The calls were made as follows, unless noted: active = hit-call score of the fitted dose curve at least 0.9, where 1 is the maximum; inactive = score below 0.9.

Assays:
[1] = read-out: Tissue Factor, F3 (gene 2152); experiment: BSK_LPS_TissueFactor: BioMAP Diversity Plus: LPS Assay for Tissue Factor Biomarker Activity (AID 2283084); conditions: primary human HUVEC with PBMC; actives raise or lower the signal
Outline: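 Compound was added to an endothelial cell/PBMC co-culture, and after 24 h tissue factor (CD142) was read by ELISA. Gain or loss of signal was fitted against a DMSO baseline, and parallel SRB staining (560 nm) tracked overt cytotoxicity.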

[2] = read-out: Tumor necrosis factor (Homo sapiens) (UniProt P01375); experiment: BSK_LPS_TNFa: BioMAP Diversity Plus: LPS Assay for Tumour Necrosis Factor alpha (TNFa) Biomarker Activity (AID 2283085); conditions: primary human HUVEC with PBMC; actives raise or lower the signal;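 as to AC50: TNFa protein level quantified by ELISA in the co-culture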
Outline: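 TNFa was quantified by ELISA in LPS-activated co-cultures of human endothelial cells and PBMC, 24 h post-dosing. Both increases and decreases versus DMSO were fitted.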

[3] = read-out: Vascular cell adhesion molecule 1 (VCAM1), VCAM1 (gene 7412); experiment: BSK_LPS_VCAM1: BioMAP Diversity Plus: LPS Assay for Vascular cell adhesion molecule 1 (VCAM1) Biomarker Activity (AID 2283086); conditions: primary human HUVEC with PBMC; actives raise or lower the signal
Outline: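 VCAM-1 quantified by ELISA in an LPS-activated co-culture of human endothelial cells and peripheral blood mononuclear cells, read 24 h post-treatment. Fitted in both directions versus DMSO; parallel SRB staining flags overt cytotoxicity.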

[4] = read-out: CD38, CD38 (gene 952); experiment: BSK_SAg_CD38: BioMAP Diversity Plus: SAg Assay for CD38 Biomarker Activity (AID 2283087); conditions: primary human HUVEC with PBMC; actives raise or lower the signal
Outline: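 CD38 quantified by ELISA (fluorescence) in a superantigen-activated endothelial cell–PBMC co-culture at 24 h post-dose. Activity fitted in both directions relative to DMSO; parallel SRB and Alamar Blue cytotoxicity read-outs.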

[5] = read-out: CD40, CD40 (gene 958); experiment: BSK_SAg_CD40: BioMAP Diversity Plus: SAg Assay for CD40 Biomarker Activity (AID 2283088); conditions: primary human HUVEC with PBMC; actives raise or lower the signal
Outline: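 CD40 is measured by fluorescence ELISA in an endothelial/PBMC primary human co-culture at 24 h post-dose. Fitting is bidirectional, DMSO baseline. Parallel SRB staining (560 nm) flags cytotoxicity.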

[6] = read-out: Monocyte Chemoattractant Protein-1 (MCP1), CCL2 (gene 6347); experiment: BSK_SAg_MCP1: BioMAP Diversity Plus: SAg Assay for Monocyte Chemoattractant Protein-1 (MCP1) Biomarker Activity (AID 2283090); conditions: primary human HUVEC with PBMC; actives raise or lower the signal
Outline: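 Values derive from bidirectional fitting of ELISA-measured MCP1 against DMSO controls. Readings were taken 24 h after dosing human vascular endothelial cells co-cultured with peripheral blood mononuclear cells under superantigen stimulation.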

[7] = read-out: E-selectin (Homo sapiens) (UniProt P16581); experiment: BSK_SAg_Eselectin: BioMAP Diversity Plus: SAg Assay for Eselectin Biomarker Activity (AID 2283091); conditions: primary human HUVEC with PBMC; actives raise or lower the signal
Outline: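 Cell-surface E-selectin is read by ELISA at 24 h in the SAg co-culture of HUVEC and PBMC. Curves are fitted in both directions relative to DMSO. Parallel SRB total-protein staining tracks overt toxicity.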

[8] = read-out: Monokine induced gamma interferon (MIG), CXCL9 (gene 4283); experiment: BSK_SAg_MIG: BioMAP Diversity Plus: SAg Assay for Monokine induced gamma interferon (MIG) Biomarker Activity (AID 2283092); conditions: primary human HUVEC with PBMC; actives raise or lower the signal
Outline: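 Values reflect bidirectional fitting of ELISA-measured MIG against DMSO vehicle, taken 24 h after dosing of a co-culture of human umbilical vein endothelial cells and peripheral blood mononuclear cells.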

[9] = BSK_SAg_PBMCCytotoxicity: PBMC Cytotoxicity Assessment in the BioMAP Diversity Plus: SAg Assay (AID 2283093); conditions: primary human HUVEC with PBMC;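 also: PBMC viability measured as Alamar Blue reduction fluorescence at 546/580 nm; fitted both ways against DMSO so a hit may be loss or gain of signal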;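 as to AC50: PBMC superantigen activated with SEB plus TSST-1 one hour after compound addition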
Outline: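 Alamar Blue reduction (6 h, 546/580 nm) reports PBMC cytotoxicity after 90 h superantigen activation (SEB, TSST-1; 20 ng/mL final each) with 1 h compound pre-treatment. Gain or loss of signal fitted versus DMSO.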

[10] = read-out: Interleukin-8 (IL8), CXCL8 (gene 3576); experiment: BSK_SAg_IL8: BioMAP Diversity Plus: SAg Assay for Interleukin-8 (IL8) Biomarker Activity (AID 2283094); conditions: primary human HUVEC with PBMC; actives raise or lower the signal
Outline: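 ELISA readout of IL-8 from a superantigen-activated endothelial/PBMC primary human co-culture, taken 24 h post-dosing and fitted in both directions against DMSO; parallel SRB total-protein staining flags overt cytotoxicity.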

[11] = BSK_SAg_Proliferation: Cell Proliferation Assessment in the BioMAP Diversity Plus: SAg Assay (AID 2283095); conditions: primary human HUVEC with PBMC;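 also: relative cell number as total protein by SRB absorbance in sub-confluent culture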
Outline: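 Relative cell number in the endothelial cell/PBMC co-culture was quantified at 96 h by SRB staining (0.1% SRB, 10% TCA fixation, read at 560 nm). Curves were fitted in both directions relative to DMSO baseline.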

[12] = BSK_SAg_SRB: Viability Assessment in the BioMAP Diversity Plus: SAg Assay (AID 2283096); conditions: primary human HUVEC with PBMC;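 also: cells read one day after compound addition; hits may be either gain or loss of signal compared with DMSO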
Outline: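 This overt-cytotoxicity endpoint quantifies protein in human endothelial/PBMC co-cultures at 24 h using SRB absorbance (560 nm) after trichloroacetic acid fixation. Values reflect signal change from the DMSO negative control, fitted bidirectionally.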

[13] = molecular target: human CYP2B6, CYP2B6 (gene 1555) (UniProt P20813); experiment: NVS_ADME_hCYP2B6: NovaScreen (NVS) CYP450-related Enzyme Activity (ADME) Assay for human CYP2B6 (AID 2283101; active = hit-call score of the fitted dose curve at least 0.9, where 1 is the maximum)
human CYP2B6, CYP2B6 (gene 1555), sequence (P20813 whole entry, looked up): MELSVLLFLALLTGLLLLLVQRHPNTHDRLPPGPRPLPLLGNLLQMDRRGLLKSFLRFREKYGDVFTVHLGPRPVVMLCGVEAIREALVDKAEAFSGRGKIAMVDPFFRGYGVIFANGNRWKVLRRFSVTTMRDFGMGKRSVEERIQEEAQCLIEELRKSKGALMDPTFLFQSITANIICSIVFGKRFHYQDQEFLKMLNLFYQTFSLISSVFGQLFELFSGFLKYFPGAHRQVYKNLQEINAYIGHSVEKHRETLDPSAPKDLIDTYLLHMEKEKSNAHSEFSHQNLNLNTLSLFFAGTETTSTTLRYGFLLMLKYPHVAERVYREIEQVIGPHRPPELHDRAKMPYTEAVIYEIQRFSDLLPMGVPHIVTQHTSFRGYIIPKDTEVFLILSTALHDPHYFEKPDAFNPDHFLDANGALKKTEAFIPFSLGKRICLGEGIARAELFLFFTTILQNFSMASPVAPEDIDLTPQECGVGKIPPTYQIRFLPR
Outline: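 Compounds were first screened in duplicate at 10 uM against recombinant enzyme, with the fluorescent product measured after 1 hour. Active compounds were retested over a concentration series. Loss of fluorescence versus acetonitrile control was scored as reduced enzyme activity.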

[14] = molecular target: human CYP1A2, CYP1A2 (gene 1544) (UniProt P05177); experiment: NVS_ADME_hCYP1A2: NovaScreen (NVS) CYP450-related Enzyme Activity (ADME) Assay for human CYP1A2 (AID 2283102; active = hit-call score of the fitted dose curve at least 0.9, where 1 is the maximum;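 also: fluorescence from turnover of a fluorogenic substrate by recombinant insect-cell CYP1A2; potency for inhibition since loss of fluorescence marks reduced CYP1A2 activity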)
human CYP1A2, CYP1A2 (gene 1544), sequence (P05177 whole entry, looked up): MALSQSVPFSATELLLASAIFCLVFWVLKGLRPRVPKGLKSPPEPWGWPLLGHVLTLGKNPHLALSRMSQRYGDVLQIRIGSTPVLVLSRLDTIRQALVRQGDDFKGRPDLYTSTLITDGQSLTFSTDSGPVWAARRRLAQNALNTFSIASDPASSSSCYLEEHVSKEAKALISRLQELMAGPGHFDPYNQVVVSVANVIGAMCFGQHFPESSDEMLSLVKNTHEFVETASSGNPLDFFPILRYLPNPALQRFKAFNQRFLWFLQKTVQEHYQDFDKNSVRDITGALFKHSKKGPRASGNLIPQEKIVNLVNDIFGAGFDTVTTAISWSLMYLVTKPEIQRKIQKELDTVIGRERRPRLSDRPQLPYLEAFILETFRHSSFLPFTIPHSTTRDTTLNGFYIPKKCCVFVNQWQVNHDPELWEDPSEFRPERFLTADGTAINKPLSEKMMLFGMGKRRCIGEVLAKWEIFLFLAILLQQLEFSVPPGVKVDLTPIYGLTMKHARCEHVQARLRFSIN
Outline: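 Enzyme activity of insect-cell-expressed human CYP1A2 measured by fluorescence 0.5 h after compound addition, relative to acetonitrile. Compounds first tested in duplicate at 10 uM, actives followed up in concentration series.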

[15] = molecular target: human CYP2D6, CYP2D6 (gene 1565) (UniProt P10635); experiment: NVS_ADME_hCYP2D6: NovaScreen (NVS) CYP450-related Enzyme Activity (ADME) Assay for human CYP2D6 (AID 2283107; active = hit-call score of the fitted dose curve at least 0.9, where 1 is the maximum)
human CYP2D6, CYP2D6 (gene 1565), sequence (P10635 whole entry, looked up): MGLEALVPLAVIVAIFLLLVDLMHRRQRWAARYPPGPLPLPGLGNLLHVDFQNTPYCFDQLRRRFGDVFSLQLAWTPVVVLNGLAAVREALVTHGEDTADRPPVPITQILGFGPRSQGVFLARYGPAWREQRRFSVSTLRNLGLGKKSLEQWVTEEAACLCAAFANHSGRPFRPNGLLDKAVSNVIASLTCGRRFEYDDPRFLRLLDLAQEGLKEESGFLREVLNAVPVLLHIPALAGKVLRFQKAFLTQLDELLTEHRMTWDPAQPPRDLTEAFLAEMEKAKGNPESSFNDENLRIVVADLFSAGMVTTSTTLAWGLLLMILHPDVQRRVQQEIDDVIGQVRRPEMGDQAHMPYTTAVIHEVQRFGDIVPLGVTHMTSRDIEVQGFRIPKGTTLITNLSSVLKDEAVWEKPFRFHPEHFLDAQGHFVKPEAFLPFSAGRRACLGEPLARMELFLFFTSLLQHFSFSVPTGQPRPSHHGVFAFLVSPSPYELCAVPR
Outline: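 Fluorescence readout of recombinant CYP2D6 (insect-cell derived) activity after 1 h incubation with test chemical. Acetonitrile served as baseline, loss-of-signal direction. Single-concentration duplicate screening at 10 uM preceded concentration-response retesting.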

[16] = molecular target: Cytochrome P450 3A4 (Homo sapiens) (UniProt P08684); experiment: NVS_ADME_hCYP3A4: NovaScreen (NVS) CYP450-related Enzyme Activity (ADME) Assay for human CYP3A4 (AID 2283110; active = hit-call score of the fitted dose curve at least 0.9, where 1 is the maximum)
Cytochrome P450 3A4 (Homo sapiens), sequence (P08684 whole entry, looked up): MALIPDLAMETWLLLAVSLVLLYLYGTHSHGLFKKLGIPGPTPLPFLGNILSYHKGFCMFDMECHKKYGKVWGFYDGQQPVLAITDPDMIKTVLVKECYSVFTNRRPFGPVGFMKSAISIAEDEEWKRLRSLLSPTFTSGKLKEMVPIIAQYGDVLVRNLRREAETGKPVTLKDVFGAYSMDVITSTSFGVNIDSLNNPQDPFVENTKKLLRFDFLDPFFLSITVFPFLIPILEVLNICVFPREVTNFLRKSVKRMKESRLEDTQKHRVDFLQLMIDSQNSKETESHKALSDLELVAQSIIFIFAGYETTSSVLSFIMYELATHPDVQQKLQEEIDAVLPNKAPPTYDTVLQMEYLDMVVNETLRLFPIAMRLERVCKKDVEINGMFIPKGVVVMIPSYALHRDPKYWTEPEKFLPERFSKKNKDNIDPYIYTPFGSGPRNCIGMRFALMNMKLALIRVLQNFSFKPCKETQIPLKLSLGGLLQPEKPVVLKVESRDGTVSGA
Outline: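 Activity is derived from decreased fluorescence intensity relative to acetonitrile, measured 0.33 hour after dosing insect-cell-expressed CYP3A4 in a cell-free format. Screening used 10 uM in duplicate before concentration-response follow-up.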

[17] = molecular target: human CYP19A1, CYP19A1 (gene 1588) (UniProt P11511); experiment: NVS_ADME_hCYP19A1: NovaScreen (NVS) CYP450-related Enzyme Activity (ADME) Assay for human CYP19A1 (AID 2283098; active = hit-call score of the fitted dose curve at least 0.9, where 1 is the maximum;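 as to AC50: potency for inhibitors seen as loss of fluorescent enzyme signal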)
human CYP19A1, CYP19A1 (gene 1588), sequence (P11511 whole entry, looked up): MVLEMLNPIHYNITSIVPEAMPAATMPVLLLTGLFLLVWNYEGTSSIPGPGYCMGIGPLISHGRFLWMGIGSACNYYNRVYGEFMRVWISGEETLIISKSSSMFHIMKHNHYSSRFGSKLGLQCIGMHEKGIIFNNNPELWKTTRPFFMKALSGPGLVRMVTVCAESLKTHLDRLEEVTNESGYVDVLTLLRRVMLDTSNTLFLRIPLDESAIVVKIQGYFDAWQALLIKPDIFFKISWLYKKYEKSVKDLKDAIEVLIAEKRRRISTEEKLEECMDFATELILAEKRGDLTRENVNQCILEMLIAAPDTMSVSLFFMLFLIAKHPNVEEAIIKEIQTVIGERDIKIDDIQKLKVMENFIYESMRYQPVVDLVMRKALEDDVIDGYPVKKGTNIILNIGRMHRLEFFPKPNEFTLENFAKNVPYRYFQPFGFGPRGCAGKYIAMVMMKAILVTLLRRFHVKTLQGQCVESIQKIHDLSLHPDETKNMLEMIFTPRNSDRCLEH
Outline: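 Compounds were first screened at 10 uM in duplicate against purified enzyme, with a fluorogenic substrate and fluorescence intensity detection after 0.5 h. Inhibition appears as reduced signal against acetonitrile control.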

[18] = molecular target: human CYP1A1, CYP1A1 (gene 1543) (UniProt P04798); experiment: NVS_ADME_hCYP1A1: NovaScreen (NVS) CYP450-related Enzyme Activity (ADME) Assay for human CYP1A1 (AID 2283100; active = hit-call score of the fitted dose curve at least 0.9, where 1 is the maximum)
human CYP1A1, CYP1A1 (gene 1543), sequence (P04798 whole entry, looked up): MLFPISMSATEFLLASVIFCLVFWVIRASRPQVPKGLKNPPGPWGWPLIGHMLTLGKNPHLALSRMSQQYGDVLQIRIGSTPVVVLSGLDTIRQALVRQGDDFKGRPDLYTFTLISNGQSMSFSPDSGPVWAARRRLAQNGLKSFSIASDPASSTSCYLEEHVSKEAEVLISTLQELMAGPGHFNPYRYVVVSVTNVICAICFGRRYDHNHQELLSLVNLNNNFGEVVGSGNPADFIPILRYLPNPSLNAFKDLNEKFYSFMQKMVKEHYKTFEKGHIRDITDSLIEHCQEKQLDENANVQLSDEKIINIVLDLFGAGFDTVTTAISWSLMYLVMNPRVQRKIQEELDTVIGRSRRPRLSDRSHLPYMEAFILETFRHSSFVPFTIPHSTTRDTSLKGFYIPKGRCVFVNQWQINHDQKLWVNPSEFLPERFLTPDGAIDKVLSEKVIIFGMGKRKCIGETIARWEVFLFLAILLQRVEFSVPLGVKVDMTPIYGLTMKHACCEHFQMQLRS
Outline: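 Chemicals were first tested in duplicate at 10 uM, and those passing a 30% inhibition threshold were rerun as concentration series topping at 20 uM. Fluorescence read-out of recombinant enzyme turnover after 1 h, relative to acetonitrile.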

Measured: AC50

E-selectin (Homo sapiens), sequence (P16581 whole entry, looked up): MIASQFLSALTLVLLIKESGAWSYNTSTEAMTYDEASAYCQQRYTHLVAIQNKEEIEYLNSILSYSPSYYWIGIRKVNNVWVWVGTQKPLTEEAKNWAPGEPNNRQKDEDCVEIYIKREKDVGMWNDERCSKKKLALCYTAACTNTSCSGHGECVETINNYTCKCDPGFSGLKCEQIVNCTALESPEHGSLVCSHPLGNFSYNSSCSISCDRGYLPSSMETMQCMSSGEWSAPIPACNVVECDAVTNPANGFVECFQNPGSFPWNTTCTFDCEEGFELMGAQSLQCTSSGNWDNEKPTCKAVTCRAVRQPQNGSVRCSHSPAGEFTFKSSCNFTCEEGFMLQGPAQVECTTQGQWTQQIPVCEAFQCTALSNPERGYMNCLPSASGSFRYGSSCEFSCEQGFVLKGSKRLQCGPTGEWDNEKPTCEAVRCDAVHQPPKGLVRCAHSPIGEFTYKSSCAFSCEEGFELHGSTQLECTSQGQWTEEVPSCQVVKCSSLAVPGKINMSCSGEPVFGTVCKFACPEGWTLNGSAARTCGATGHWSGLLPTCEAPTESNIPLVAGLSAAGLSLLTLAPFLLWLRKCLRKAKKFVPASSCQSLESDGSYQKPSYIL
Tumor necrosis factor (Homo sapiens), sequence (P01375 whole entry, looked up): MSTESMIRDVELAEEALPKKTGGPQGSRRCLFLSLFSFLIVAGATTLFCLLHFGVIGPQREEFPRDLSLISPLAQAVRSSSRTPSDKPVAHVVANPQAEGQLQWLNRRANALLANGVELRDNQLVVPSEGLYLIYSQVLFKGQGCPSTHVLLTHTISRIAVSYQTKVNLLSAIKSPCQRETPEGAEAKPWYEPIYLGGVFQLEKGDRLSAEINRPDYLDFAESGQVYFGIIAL

CCCCOC(=O)c1ccc(O)cc1
active: [13] 4.55 µM | [14] 2.4 µM | [15] 4.89 µM
not listed: [16] | [17] | [18]
inactive: all other assays above

c1ccc2n[nH]nc2c1
not listed: [13] | [14] | [15] | [16] | [17] | [18]
inactive: all other assays above

CCCC(=O)OCCC(C)C
not listed: [13] | [14] | [15] | [16] | [17] | [18]
inactive: all other assays above

Cc1occc1C(=O)Nc1ccc(C(=O)N2CCC(F)(F)/C(=C\C(=O)N3CCC(N4CCCCC4)CC3)c3ccccc32)cc1
active: [15] 1.77 µM
not listed: [8] | [13] | [14] | [17] | [18]
inactive: all other assays above

CC(=O)N1CCN(c2ccc(OC[C@H]3CO[C@](Cn4ccnc4)(c4ccc(Cl)cc4Cl)O3)cc2)CC1
active: [1] 33 µM | [2] 36.7 µM | [3] 28.1 µM | [4] 27.4 µM | [5] 24.1 µM | [6] 30.1 µM | [7] 32.4 µM | [8] 37.7 µM | [9] 33 µM | [10] 26.5 µM | [11] 22.8 µM | [12] 24.7 µM

c1ccc(C[n+]2cccc3ccccc32)cc1
active: [15] 7.84 µM
not listed: [13] | [14] | [16] | [17] | [18]
inactive: all other assays above

OCCO
not listed: [13] | [14] | [15] | [16] | [18]
inactive: all other assays above

NC(=O)c1nc(-c2cccc(-c3cc(F)ccc3OCC(F)(F)C(F)(F)F)c2)n[nH]1
active: [1] 33.4 µM | [2] 37.4 µM | [3] 35.3 µM | [4] 29.5 µM | [5] 26.9 µM | [6] 29 µM | [7] 19.3 µM | [8] 40.3 µM | [9] 35.7 µM | [10] 18.2 µM | [11] 26.2 µM | [12] 32.7 µM

Cc1c2ccccc2c(C)c2c1ccc1ccccc12
active: [3] 24.1 µM | [4] 28.6 µM | [5] 22.3 µM | [7] 5.2 µM | [9] 34 µM | [10] 26.4 µM | [12] 29.1 µM | [14] 4.33 µM
inactive: [1] | [2] | [6] | [8]

Oc1ccc2ccccc2c1
active: [7] 10.8 µM
not listed: [13] | [14] | [15] | [16] | [17] | [18]
inactive: all other assays above

O=C1O[C@H]([C@@H](O)CO)C(O)=C1O
not listed: [13] | [14] | [15] | [16] | [17] | [18]
inactive: all other assays above

CN(C)c1ccc(C(=C2C=CC(=[N+](C)C)C=C2)c2ccc(N(C)C)cc2)cc1
active: [1] 0.662 µM | [2] 1.46 µM | [3] 2.51 µM | [4] 1.01 µM | [5] 0.534 µM | [6] 0.325 µM | [7] 0.223 µM | [8] 1.61 µM | [9] 5.83 µM | [10] 0.148 µM | [11] 0.693 µM | [12] 7.53 µM | [18] 2.02 µM | [13] 6.7 µM | [14] 6.67 µM | [15] 2.86 µM

O=c1c(-c2ccc(O)cc2)coc2cc(O)cc(O)c12
inactive: [13]
active: [1] 13.2 µM | [2] 15.8 µM | [3] 13.9 µM | [4] 25.1 µM | [5] 25.6 µM | [6] 18.7 µM | [7] 24.9 µM | [8] 29.7 µM | [9] 20 µM | [10] 20 µM | [11] 15.6 µM | [12] 20 µM

O=C1CCC(C2CCCCC2)CC1
active: [17] 11.6 µM
inactive: [1] | [2] | [3] | [4] | [5] | [6] | [7] | [8] | [9] | [10] | [11] | [12] | [17]

c1ccc2ccccc2c1
not listed: [13] | [14] | [15] | [16] | [17] | [18]
inactive: all other assays above
